Where “and” joins values, the source holds several entries; their conditions need not be identical. Identical values can stand only once. Records with an inconclusive call do not appear. Calls of active or inactive are those of the source. Unless noted, calls come from the whole dose curve; as a rule, active = well fitted curve in the direction sought with a large enough effect in the repeat runs; inconclusive = weak or mixed curves; inactive = no such curve, though single readings can be large; an effect the other way counts as inactive or inconclusive.
Experiments:
[1] = qHTS assay to identify small molecule agonists of the peroxisome proliferator-activated receptor delta (PPARd) signaling pathway - cell viability counter screen (AID 743211); note: nearly all actives have a fitted effect of over 55% in size; note: potency is the fitted concentration of half-maximal effect
How it was run: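 PPARd-bla HEK293H cells (3000/well) were pre-incubated 5 h at 37 C, then exposed to compound for 17 h at 37 C. After 2 h with LiveBLAzer substrate, CellTiter-Glo was added to the same wells; luminescence read after 30 min at room temperature.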

[2] = qHTS assay to identify small molecule antagonists of the peroxisome proliferator-activated receptor delta (PPARd) signaling pathway - cell viability counter screen (AID 743213); note: nearly all actives have a fitted effect of over 50% in size; note: potency is the fitted concentration of half-maximal effect
How it was run: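 HEK293H cells with the PPARd UAS-bla reporter, co-treated 17 h at 37 C with compounds and L165041 (300 nM final), were lysed with CellTiter-Glo. Luminescence indicated viable cell content.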

[3] = qHTS assay to identify small molecule agonists of the farnesoid-X-receptor (FXR) signaling pathway - cell viability counter screen (AID 743218); note: nearly all actives have a fitted effect of over 45% in size
How it was run: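 Same-well cytotoxicity check on FXR-UAS-bla HEK 293T cells: 5 h attachment, 16 h compound at 37 C, CellTiter-Glo luminescence read at room temperature after 30 min.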

[4] = target: Bile acid receptor (Homo sapiens) (UniProt Q96RI1); assay: qHTS assay to identify small molecule agonists of the farnesoid-X-receptor (FXR) signaling pathway (AID 743220; active = well fitted activation curve with a large enough effect in the signal ratio in the repeat runs, not every such curve was filed as active; the % refers to the signal ratio)
How it was run: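 FXR-UAS-bla HEK 293T cells carrying a UAS-driven beta-lactamase reporter were plated for 5 h at 37C/5% CO2, then exposed to DMSO-dissolved Tox21 10K compounds for 16 h at 37C. A LiveBLAzer B/G FRET substrate was loaded for 2 h at room temperature before fluorescence reading.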

[5] = qHTS assay to identify small molecule antagonists of the farnesoid-X-receptor (FXR) signaling pathway - cell viability counter screen (AID 743221; active = well fitted cell-killing curve with a large enough effect in the repeat runs, not every such curve was filed as active; note: nearly all actives have a fitted effect of over 50% in size)
How it was run: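 GeneBLAzer FXR-UAS-bla HEK 293T cells, compound plus chenodeoxycholic acid (50 uM final), 16 h at 37 C. CellTiter-Glo added to the same wells after the beta-lactamase read; luminescence read after 30 min at room temperature as viability.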

[6] = target: Vitamin D3 receptor (Homo sapiens) (UniProt P11473); assay: qHTS assay to identify small molecule agonists of the vitamin D receptor (VDR) signaling pathway (AID 743222; calls by dose curve)
How it was run: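 Using LiveBLAzer B/G FRET detection, agonism was scored in VDR-bla cells exposed overnight (16 h, 37C) to DMSO-dissolved compounds; substrate incubation was 2 h at room temperature.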

[7] = target: Vitamin D3 receptor (Homo sapiens) (UniProt P11473); assay: qHTS assay to identify small molecule antagonists of the vitamin D receptor (VDR) signaling pathway (AID 743223; active = well fitted inhibition curve with a large enough effect in the signal ratio in the repeat runs, not every such curve was filed as active; the % refers to the signal ratio)
How it was run: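 VDR-bla cells were treated with compound plus 3 nM final 1alpha,25-dihydroxyvitamin D3 for 16 h at 37C. Beta-lactamase reporter read by B/G FRET substrate fluorescence after 2 h at room temperature. qHTS format.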

[8] = qHTS assay to identify small molecule agonists of the vitamin D receptor (VDR) signaling pathway - cell viability counter screen (AID 743224); note: series mostly up to about 63 µM; nearly all actives have a fitted effect of over 50% in size
How it was run: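 Counter screen for cytotoxicity: VDR-bla cells at 2,000 cells/well, 16 h compound exposure, then CellTiter-Glo luminescence after the beta-lactamase measurement.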

[9] = qHTS assay to identify small molecule antagonists of the vitamin D receptor (VDR) signaling pathway - cell viability counter screen (AID 743225); note: nearly all actives have a fitted effect of over 50% in size
How it was run: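 VDR-UAS-bla HEK 293T cells were plated and incubated 4 h at 37C, then dosed with compound plus 3 nM (final) 1-alpha,25-dihydroxyvitamin D3 for 16 h. After the 2 h beta-lactamase read, viability in the same wells was read as CellTiter-Glo luminescence after 30 min at room temperature.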

[10] = qHTS assay to identify small molecule agonists of the NFkB signaling pathway - cell viability counter screen (AID 1159515; calls by dose curve; note: nearly all actives have a fitted effect of over 55% in size; note: potency is the fitted concentration of half-maximal effect)
How it was run: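 Counter screen run alongside the NFkB-bla agonist assay: ME-180 reporter cells exposed to compounds for 5 hr, then lysed with CellTiter-Glo in the same wells. Luminescence, read after 30 min, reflects viable cells.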

[11] = qHTS assay to identify small molecule agonists of the endoplasmic reticulum stress response signaling pathway (AID 1159516; active = well fitted activation curve with a large enough effect in the signal ratio in the repeat runs, not every such curve was filed as active; the % refers to the signal ratio)
How it was run: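 For this screen, HeLa cells stably carrying beta-lactamase under the ER stress response element received test compounds, positive controls or DMSO for 5 hr at 37 C; B/G FRET substrate was then added and dual-wavelength emission recorded.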

[12] = qHTS assay to identify small molecule agonists of the endoplasmic reticulum stress response signaling pathway - cell viability counter screen (AID 1159517; calls by dose curve; note: nearly all actives have a fitted effect of over 50% in size; note: potency is the fitted concentration of half-maximal effect)
How it was run: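 Cytotoxicity of test compounds toward ESRE-bla HeLa cells was assessed after 5 hr exposure. The luminescent CellTiter-Glo signal was measured 30 min after reagent addition.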

[13] = qHTS assay to identify small molecule antagonists of the retinoid-related orphan receptor gamma (ROR-gamma) signaling pathway - cell viability counter screen (AID 1159520); note: nearly all actives have a fitted effect of over 50% in size
How it was run: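 Tet-on ROR gamma CHO cells (1,000/well) were plated 4 hr, given compounds in DMSO for 2 hr at 37 C, then induced with 1 uM final doxycycline for 16 hr. Viability was read as ATP by CellTiter-Glo luminescence after 30 min.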

[14] = target: Nuclear receptor ROR-gamma (Homo sapiens) (UniProt P51449); assay: qHTS assay to identify small molecule antagonists of the retinoid-related orphan receptor gamma (ROR-gamma) signaling pathway (AID 1159521; note: nearly all actives have a fitted effect of over 50% in size; note: potency is the fitted concentration of half-maximal effect)
How it was run: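 Tet-on ROR-gamma CHO cells with ROR response element-luciferase reporter; compounds added 2 hr before 1 uM doxycycline induction, then 16 hr at 37 C. Antagonism scored as decreased ONE-Glo luminescence.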

[15] = qHTS assay to identify small molecule agonists of the AP-1 signaling pathway - cell viability counter screen (AID 1159525; calls by dose curve; note: nearly all actives have a fitted effect of over 55% in size)
How it was run: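 Each titration point was normalised to DMSO and tetra n-octyl ammonium bromide controls. The read was Cell Titer Glo luminescence after 30 min at RT, following 5 h compound exposure of ME-180 AP-1-bla cells at 37 °C.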

[16] = qHTS assay to identify small molecule agonists of the AP-1 signaling pathway (AID 1159526; calls by dose curve)
[17] = target: Retinoic acid receptor RXR-alpha (Homo sapiens) (UniProt P19793); assay: qHTS assay to identify small molecule agonists of the RXR signaling pathway (AID 1159527; calls by dose curve; note: nearly all actives have a fitted effect of over 35% in size; note: potency is the fitted concentration of half-maximal effect)
How it was run: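 GeneBLAzer RXR-alpha-UAS-bla HEK 293T cells in 2% charcoal-stripped FBS medium were exposed to compounds for 16 hr at 37 C in agonist mode. Beta-lactamase reporter read as 460/530 nm FRET ratio after 2 hr substrate loading.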

[18] = target: Peroxisome proliferator-activated receptor delta (Homo sapiens) (UniProt Q03181); assay: qHTS assay to identify small molecule antagonists of the peroxisome proliferator-activated receptor delta (PPARd) signaling pathway (AID 743215; active = well fitted inhibition curve with a large enough effect in the signal ratio in the repeat runs, not every such curve was filed as active; the % refers to the signal ratio;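 note: cells stimulated with agonist L165041 at 300 nM final during compound exposure; series mostly up to about 62 µM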)
How it was run: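 Screen format: qHTS, antagonist mode. HEK293H PPARd-bla cells received compound and 300 nM L165041 (final), 17 h, 37 C. Beta-lactamase detected via FRET substrate fluorescence, 2 h, room temperature.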

[19] = target: Peroxisome proliferator-activated receptor delta (Homo sapiens) (UniProt Q03181); assay: qHTS assay to identify small molecule agonists of the peroxisome proliferator-activated receptor delta (PPARd) signaling pathway (AID 743212; calls by dose curve;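 note: HEK293H cells with PPARd UAS beta-lactamase reporter GeneBLAzer system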)
How it was run: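 Beta-lactamase reporter read by fluorescence (LiveBLAzer B/G FRET, 2 h, room temperature). Test agents, in DMSO, incubated at 37 C with PPARd-bla HEK293H cells.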

[20] = target: Bile acid receptor (Homo sapiens) (UniProt Q96RI1); assay: qHTS assay to identify small molecule antagonists of the farnesoid-X-receptor (FXR) signaling pathway (AID 743217; active = well fitted inhibition curve with a large enough effect in the signal ratio in the repeat runs, not every such curve was filed as active; the % refers to the signal ratio)
How it was run: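 Quantitative HTS, beta-lactamase reporter format: FXR-UAS-bla HEK 293T cells co-treated 16 h at 37 °C with compounds and 50 uM final chenodeoxycholic acid, then read by B/G FRET fluorescence.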

Measured: Potency

Chain of Vitamin D3 receptor (Homo sapiens) (P11473 whole entry, looked up): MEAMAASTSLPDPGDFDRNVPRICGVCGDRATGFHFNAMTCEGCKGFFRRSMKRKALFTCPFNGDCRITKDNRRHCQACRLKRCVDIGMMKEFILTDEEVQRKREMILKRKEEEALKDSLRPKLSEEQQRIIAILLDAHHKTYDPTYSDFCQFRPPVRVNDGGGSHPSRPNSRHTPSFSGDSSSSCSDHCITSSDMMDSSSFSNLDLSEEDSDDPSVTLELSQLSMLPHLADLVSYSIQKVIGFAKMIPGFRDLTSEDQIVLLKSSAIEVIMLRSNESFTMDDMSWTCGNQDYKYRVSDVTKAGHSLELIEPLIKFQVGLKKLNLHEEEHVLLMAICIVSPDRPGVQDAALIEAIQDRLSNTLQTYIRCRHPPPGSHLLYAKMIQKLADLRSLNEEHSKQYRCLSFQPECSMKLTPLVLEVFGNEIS
Chain of Retinoic acid receptor RXR-alpha (Homo sapiens) (P19793 whole entry, looked up): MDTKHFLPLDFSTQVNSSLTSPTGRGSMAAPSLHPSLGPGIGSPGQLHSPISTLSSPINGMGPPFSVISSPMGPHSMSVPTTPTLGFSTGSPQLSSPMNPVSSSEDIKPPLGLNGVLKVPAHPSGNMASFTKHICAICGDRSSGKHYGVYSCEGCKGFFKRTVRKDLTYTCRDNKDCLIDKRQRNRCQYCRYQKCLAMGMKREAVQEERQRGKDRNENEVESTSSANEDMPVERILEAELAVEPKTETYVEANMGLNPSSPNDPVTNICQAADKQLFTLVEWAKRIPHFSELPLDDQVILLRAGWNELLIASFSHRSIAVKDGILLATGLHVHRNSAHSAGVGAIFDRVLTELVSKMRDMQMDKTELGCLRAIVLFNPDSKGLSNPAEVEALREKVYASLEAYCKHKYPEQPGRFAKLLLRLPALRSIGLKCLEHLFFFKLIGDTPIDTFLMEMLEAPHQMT
Chain of Peroxisome proliferator-activated receptor delta (Homo sapiens) (Q03181 whole entry, looked up): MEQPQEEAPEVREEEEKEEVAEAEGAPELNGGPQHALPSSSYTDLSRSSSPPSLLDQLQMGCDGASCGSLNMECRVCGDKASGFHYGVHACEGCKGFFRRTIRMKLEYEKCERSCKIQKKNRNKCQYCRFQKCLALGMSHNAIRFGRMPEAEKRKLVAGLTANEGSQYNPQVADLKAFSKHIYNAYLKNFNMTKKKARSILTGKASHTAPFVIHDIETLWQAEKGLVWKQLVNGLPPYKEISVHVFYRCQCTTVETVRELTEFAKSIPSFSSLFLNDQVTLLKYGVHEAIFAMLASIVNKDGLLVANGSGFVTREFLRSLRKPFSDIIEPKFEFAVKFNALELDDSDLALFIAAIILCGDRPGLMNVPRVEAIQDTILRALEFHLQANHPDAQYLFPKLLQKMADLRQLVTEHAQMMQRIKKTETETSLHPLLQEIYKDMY
Chain of Bile acid receptor (Homo sapiens) (Q96RI1 whole entry, looked up): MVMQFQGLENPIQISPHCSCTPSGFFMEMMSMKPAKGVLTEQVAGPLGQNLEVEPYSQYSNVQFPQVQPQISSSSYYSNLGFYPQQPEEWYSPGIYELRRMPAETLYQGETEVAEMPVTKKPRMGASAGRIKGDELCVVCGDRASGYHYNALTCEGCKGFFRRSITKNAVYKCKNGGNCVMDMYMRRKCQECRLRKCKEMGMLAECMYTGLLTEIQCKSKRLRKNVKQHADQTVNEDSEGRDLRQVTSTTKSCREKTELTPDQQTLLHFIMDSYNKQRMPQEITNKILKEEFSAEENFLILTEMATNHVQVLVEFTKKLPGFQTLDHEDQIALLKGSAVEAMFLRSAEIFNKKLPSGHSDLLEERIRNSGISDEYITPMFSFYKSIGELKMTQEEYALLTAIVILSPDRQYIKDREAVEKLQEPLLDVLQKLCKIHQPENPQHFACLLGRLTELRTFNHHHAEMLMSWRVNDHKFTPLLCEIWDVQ

C=CCOCC1CO1 (stereo unspecified)
inactive: [1] | [2] | [3] | [4] | [5] | [6] | [7] | [8] | [9] | [10] | [11] | [12] | [13] | [14] | [15] | [16] | [17]

Nc1ccccc1C(=O)OCCc1ccccc1
inactive: [1] | [2] | [3] | [5] | [6] | [7] | [8] | [9] | [10] | [11] | [12] | [13] | [14] | [15] | [16]

O=S(=O)(Cl)Cl
inactive: [1] | [3] | [6] | [7] | [8] | [9] | [10] | [11] | [12] | [13] | [14] | [15] | [16] | [17]

O=C(N[C@H]1CN2CCC1CC2)c1ccc2c(c1)OCCO2
inactive: [1] | [2] | [3] | [5] | [7] | [8] | [9] | [10] | [11] | [12] | [13] | [14] | [15] | [16]

COC(=O)Cc1ccccc1
inactive: [1] | [2] | [18] | [3] | [5] | [6] | [8] | [10] | [11] | [12] | [13] | [14] | [15] | [16]

CC[N+]1(CCOC(=O)C(O)(c2ccccc2)c2ccccc2)CCCCC1
inactive: [1] | [19] | [2] | [18] | [20] | [3] | [4] | [5] | [6] | [7] | [8] | [9] | [10] | [11] | [12] | [13] | [14] | [16] | [17]

O=C(O)C(Cl)(Cl)Br
inactive: [1] | [18] | [3] | [4] | [5] | [6] | [7] | [8] | [9] | [10] | [11] | [12] | [13] | [14] | [15] | [16] | [17]

COC1=CC(=O)O[C@@H](/C=C/c2ccc3c(c2)OCO3)C1
inactive: [1] | [19] | [2] | [18] | [3] | [5] | [8] | [9] | [10] | [11] | [12] | [13] | [14] | [15] | [16]

C[N+]1(CCC(C(N)=O)(c2ccccc2)c2ccccc2)CCCCC1
inactive: [1] | [18] | [20] | [3] | [4] | [5] | [10] | [11] | [12] | [13] | [14] | [15] | [16] | [17]

O=C(NC(=O)c1cc(F)c(F)cc1Cl)Nc1cc(F)ccc1N1CCC(C(=O)O)CC1
inactive: [19] | [2] | [18] | [3] | [5] | [6] | [7] | [8] | [9] | [10] | [11] | [12] | [13] | [14] | [15] | [16]

CC(C)(C)c1ccc(CCOc2ncnc3ccccc23)cc1
inactive: [1] | [2] | [20] | [3] | [4] | [5] | [6] | [7] | [8] | [9] | [10] | [11] | [12] | [13] | [14] | [15] | [16] | [17]

CCN(C(C)=O)c1cccc(-c2ccnc3c(C#N)cnn23)c1
inactive: [1] | [2] | [3] | [4] | [5] | [6] | [7] | [8] | [9] | [10] | [11] | [12] | [13] | [14] | [15] | [16] | [17]

CC(C)c1ccc(OP(=O)(Oc2ccc(C(C)C)cc2)Oc2ccc(C(C)C)cc2)cc1
inactive: [4] | [6] | [7] | [8] | [11] | [13] | [15] | [16]
active: [1] 27.7 µM and 43.7 µM and 27.5 µM | [2] 4.89 µM | [10] 30.9 µM | [12] 9.77 µM | [14] 27.5 µM and 30.6 µM

CC(C)(C)OOC(C)(C)CCC(C)(C)OOC(C)(C)C
inactive: [1] | [2] | [3] | [5] | [6] | [8] | [9] | [10] | [11] | [12] | [13] | [14] | [15] | [16] | [17]

CCCC[P+](CC)(CCCC)CCCC (tested in a mixture with another compound)
inactive: [1] | [2] | [3] | [5] | [6] | [7] | [8] | [9] | [10] | [11] | [12] | [13] | [14] | [15] | [16] | [17]

FC(F)OC(F)(F)C(F)Cl (stereo unspecified)
inactive: [1] | [19] | [2] | [18] | [3] | [5] | [6] | [7] | [8] | [10] | [11] | [12] | [13] | [14] | [16] | [17]

C[C@]12C=CC3=C4CCC(=O)C=C4CC[C@H]3[C@@H]1CC[C@@H]2O
inactive: [1] | [3] | [5] | [8] | [9] | [10] | [11] | [12] | [13] | [14] | [15] | [16]

CC(C)C1(C)N=C(c2ncccc2C(=O)O)NC1=O (stereo unspecified)
inactive: [1] | [19] | [2] | [18] | [20] | [3] | [4] | [5] | [6] | [7] | [8] | [9] | [10] | [11] | [12] | [13] | [14] | [16]
active: [17] 43.5 µM

Reference: PubChem BioAssay (Tox21)
